Laboratory results: PMC4336329 (PLoS ONE, 2015)
The whole screen tested about 310,000 compounds, of which about 2,200 (0.71%) showed an effect of 50% or more. The effect is printed as a negative number. For the sample, strong results were picked, then their nearest neighbours and some compounds at random.

Target: human ether-à-go-go-related gene (hERG) potassium channel (human, UniProt Q12809)
Assay: primary screen, population patch clamp on CHO cells stably expressing hERG; higher = less effect of the substance
Method: Briefly, Chinese hamster ovary (CHO) cells stably expressing the hERG channel were dislodged from tissue culture flasks and dispensed into PPC plates. […] During the recording, background leak currents were estimated by a 100 ms step to -80 mV from an initial holding potential of -70 mV and subtracted from the subsequent current measurement. The campaign was conducted in two phases using slight differences in recording protocol. In the first phase, the initial voltage pulse used a 100 ms step to -30 mV from a holding potential of -70 mV, a 2 s conditioning step to +25 mV, and a 2 s test step to -30 mV. During the second phase of the screen, the potential during the conditioning step was raised to +45 mV. In both phases of the campaign, a secondary voltage pulse was applied using the same parameters as the second phase initial pulse. The initial and secondary pulses were applied in the absence of compound, and upon application of 1 μM and 10 μM test concentrations. Small molecule effects on hERG current density were quantified by […].

human ether-à-go-go-related gene (hERG) potassium channel, sequence (Q12809 whole entry, looked up): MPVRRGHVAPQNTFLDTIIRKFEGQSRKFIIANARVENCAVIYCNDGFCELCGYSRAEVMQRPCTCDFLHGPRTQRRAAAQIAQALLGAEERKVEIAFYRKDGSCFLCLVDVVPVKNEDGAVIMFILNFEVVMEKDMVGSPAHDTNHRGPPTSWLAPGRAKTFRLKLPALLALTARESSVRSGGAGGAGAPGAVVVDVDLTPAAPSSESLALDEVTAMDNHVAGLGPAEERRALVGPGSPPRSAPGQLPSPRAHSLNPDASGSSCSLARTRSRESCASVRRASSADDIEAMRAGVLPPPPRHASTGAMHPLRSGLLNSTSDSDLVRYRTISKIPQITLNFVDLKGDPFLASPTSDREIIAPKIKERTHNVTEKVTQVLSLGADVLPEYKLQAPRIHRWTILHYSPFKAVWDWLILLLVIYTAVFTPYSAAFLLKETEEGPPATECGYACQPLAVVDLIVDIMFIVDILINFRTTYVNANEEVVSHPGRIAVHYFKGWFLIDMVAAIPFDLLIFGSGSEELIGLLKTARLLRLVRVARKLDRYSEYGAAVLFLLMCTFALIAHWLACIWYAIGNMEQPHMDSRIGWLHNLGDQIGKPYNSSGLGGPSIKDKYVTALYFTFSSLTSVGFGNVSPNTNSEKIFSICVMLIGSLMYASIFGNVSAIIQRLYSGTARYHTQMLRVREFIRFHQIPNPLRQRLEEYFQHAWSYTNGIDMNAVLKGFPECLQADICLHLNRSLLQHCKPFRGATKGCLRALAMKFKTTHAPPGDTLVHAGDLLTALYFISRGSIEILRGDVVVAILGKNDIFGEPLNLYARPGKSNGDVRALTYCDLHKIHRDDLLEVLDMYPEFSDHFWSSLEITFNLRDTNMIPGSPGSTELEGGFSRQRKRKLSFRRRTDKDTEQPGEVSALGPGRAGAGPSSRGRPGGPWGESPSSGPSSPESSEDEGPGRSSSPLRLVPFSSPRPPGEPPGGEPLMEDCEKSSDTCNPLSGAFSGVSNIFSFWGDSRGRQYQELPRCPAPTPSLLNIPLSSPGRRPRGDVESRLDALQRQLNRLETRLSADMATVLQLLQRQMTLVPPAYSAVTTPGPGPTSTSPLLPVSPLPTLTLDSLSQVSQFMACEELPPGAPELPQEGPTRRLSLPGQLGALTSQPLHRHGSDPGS

Row | SMILES | hERG current change (%, negative = inhibition) at 1uM [%]
1 | CCN(CC1CCCN(CCc2cccc(OC)c2)C1)C(=O)c1ccoc1 (stereo not drawn) | -14.5
2 | CN1C(CC(=O)c2ccccc2)CCCC1CC(O)c1ccccc1 (stereo not drawn) | -55.2
3 | CCOCCn1c(SC(C)C(C)=O)nc2c1c(=O)[nH]c(=O)n2C (stereo not drawn) | -0.132
4 | CC(=O)NC(=S)Nc1ccccc1N1CCN(C(=O)c2ccccc2)CC1 | 10.6
5 | CCN(CC)c1ccc(NC(=O)C2CCC(CNc3c(N4CCCC4)c(=O)c3=O)CC2)c(C)c1 (stereo not drawn) | 13.6
6 | CCc1cc2c(=O)n(Cc3ccco3)c(SCC(=O)NCC3CCCO3)nc2s1 (stereo not drawn) | -60.5
7 | COCCn1nnnc1C(c1ccc(OC)c(OC)c1)N1CCN(c2nc3ccccc3s2)CC1 (stereo not drawn) | 2.83
8 | COc1ccc(CCN(C)C2CCCN(S(=O)(=O)c3ccccc3)C2)cc1OC (stereo not drawn) | -64.9
9 | N#Cc1cn(CCCOc2ccccc2)c2ccccc12 | 11.3
10 | Cc1ccc(NC(=O)CSc2ccccc2NC(=O)c2cccc(Cl)c2)cc1Cl | 0.293
11 | CC1CC(C)CN(C(=S)Nc2ccc(OC(F)F)cc2)C1 (stereo not drawn) | -45.1
12 | CCCNc1c(NS(=O)(=O)c2ccc(C)c(C)c2)c(=O)oc2ccccc12 | -6.38
13 | O=C(/C=C/c1ccc(F)cc1)NCCNC(=O)/C=C/c1ccc(F)cc1 | 16.8
14 | O=C(NCc1ccccn1)/C(=N/O)c1ccccc1 | 9.34
15 | N#Cc1ccccc1S(=O)(=O)N1CCC(C(=O)NCc2ccccc2CN2CCCC2)CC1 | -45.7
16 | CC(NC(=O)c1ccccc1F)C(=O)O (stereo not drawn) | 16.8
17 | CC(=O)Nc1ccc(OCC(O)CN2C(C)CCCC2C)cc1.Cl (stereo not drawn) | 15.2
18 | N#Cc1nc(COc2ccc(Cl)cc2)oc1N1CCCC1 | -2.53
19 | CC1CCCC(NC(=O)CSc2nnnn2C)C1C (stereo not drawn) | 13.2
20 | Cc1sc2ncnc(N3CCC(C(=O)N(C)CC(=O)Nc4ccccc4Cl)CC3)c2c1C | -30
21 | Cc1ccc(C(=O)NCCN2C3=NC[C@H](Cc4ccc(O)cc4)N3C[C@H]2Cc2ccc(O)cc2)cc1Br | -9.94

Row | SMILES | hERG current change (%, negative = inhibition) at 1uM [%]
22 | O=C(CCC(=O)N1CCOc2ccc(Cl)cc21)NCCCN1CCOCC1 | 12.5
23 | O=[N+]([O-])c1cccc2ccc(/C=C/c3ccc(Cl)cc3)nc12 | 1.88
24 | C=CCn1c(SCC(=O)NC2CCCC2)nc2c([nH]c3ccccc32)c1=O | -16.9
25 | CC(=O)c1cc(CN2CCC(n3nccc3NC(=O)c3ccccc3Cl)CC2)cs1 | -40.5
26 | O=C(NCc1ccccc1)c1cnsn1 | 7.4
27 | Cc1ccc(C(=O)N/C(=C\c2ccc(F)cc2)C(=O)NCc2ccncc2)cc1 | -81.2
28 | O=C(NCc1ccc(C(=O)N2CCC3(CC2)OCCO3)cc1)c1ccc2c(c1)OCO2 | 5.42
29 | COC(=O)C1=C(c2ccc(-c3ccccc3)c(F)c2)C[C@@H]2CC[C@H]1N2C(=O)NCCc1ccccc1 | 15.4
30 | O=C(Nc1ccc2c(c1)OCCO2)C1CCN(C(=O)c2ccc(F)cc2)CC1 | 5.7
31 | C[C@](N)(CCP(=O)(O)O)C(=O)O.Cl | -5.32
32 | CN(CCc1ccccn1)Cc1ccc(Cl)cc1Cl | -54.1
33 | O=C(Cn1nc(C(=O)O)c2ccccc2c1=O)Nc1ccc2c(c1)C(=O)c1ccccc1C2=O | 6.96
34 | CCC(=O)N1CCN(c2nc(C)nc3sc(C)c(C)c23)CC1 | -54
35 | CN(C(=O)c1ccc2c(c1)OCO2)C1CCCCC1 | 6.85
36 | CCOC(=O)CSc1nc(CC)nc2ccccc12 | 4.2
37 | O=C(CCC(=O)c1ccc(F)cc1)OCc1nnc(-c2ccc([N+](=O)[O-])cc2)o1 | 1.72
38 | O=C(/C=C/c1ccc(F)cc1)NC(=S)Nc1ccccc1O | 13.6
39 | C=CCc1ccccc1OCC(O)CN1CCN(c2ccc(OC)cc2)CC1.Cl (stereo not drawn) | -27.3
40 | N=c1c(C(=O)NC2CCCC2)cc2c(=O)n3ccccc3nc2n1CCN1CCOCC1 | -94.2
41 | COc1cccc(C(=O)Nc2ccc(Cl)c(C(F)(F)F)c2)c1 | 8.09
42 | CCOC(=O)C1(CC2CC2)CCN(Cc2cnc(-c3ccc(OC)cc3)nc2)CC1 | 11.7
